According to PubChem BioAssay (NCATS):
Records with an inconclusive call do not appear. A call without a number means that no potency is given here. Active and inactive are the calls of the source. Unless noted, calls come from the whole dose curve; as a rule, active = well fitted curve in the direction sought with a large enough effect; inconclusive = small, poorly fitted or top-dose-only effect, or another doubt; inactive = no such curve, though single readings can be large; an effect the other way counts as inactive or inconclusive.

Columns and labels:
[1] = biological target: Vitamin D3 receptor (Homo sapiens) (UniProt P11473); experiment: qHTS assay for small molecule agonists of vitamin D receptor signaling (AID 588543; calls by dose curve)
Chain of Vitamin D3 receptor (Homo sapiens) (P11473 whole entry, looked up): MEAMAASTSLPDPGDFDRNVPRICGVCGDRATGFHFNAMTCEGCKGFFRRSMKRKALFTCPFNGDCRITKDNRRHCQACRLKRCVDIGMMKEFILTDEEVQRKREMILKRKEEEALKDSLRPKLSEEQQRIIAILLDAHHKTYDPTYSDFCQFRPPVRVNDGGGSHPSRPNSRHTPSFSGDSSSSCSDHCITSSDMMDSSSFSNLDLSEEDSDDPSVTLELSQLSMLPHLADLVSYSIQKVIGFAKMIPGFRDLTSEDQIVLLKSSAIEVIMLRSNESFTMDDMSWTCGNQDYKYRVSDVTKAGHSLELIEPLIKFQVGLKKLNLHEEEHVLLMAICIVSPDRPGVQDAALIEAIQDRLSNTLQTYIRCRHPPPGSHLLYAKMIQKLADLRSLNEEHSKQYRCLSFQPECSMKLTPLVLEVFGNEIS
How it was run: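 Agonist-mode beta-lactamase reporter: HEK293T VDR-UAS-bla cells in charcoal-stripped 2% FBS, compound series 16 h 37 C, CCF4 2 h RT. EC50 from Hill fit, scaled against DMSO and 50 nM calcitriol control.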

[2] = biological target: Peroxisome proliferator-activated receptor alpha (Homo sapiens) (UniProt Q07869); experiment: qHTS assay for small molecule agonists of the peroxisome proliferator-activated receptor alpha (PPARalpha) signaling pathway (AID 651778); conditions: PathHunter PPARalpha complementation, chemiluminescence, 6 h; max response: stronger effect = higher value
Chain of Peroxisome proliferator-activated receptor alpha (Homo sapiens) (Q07869 whole entry, looked up): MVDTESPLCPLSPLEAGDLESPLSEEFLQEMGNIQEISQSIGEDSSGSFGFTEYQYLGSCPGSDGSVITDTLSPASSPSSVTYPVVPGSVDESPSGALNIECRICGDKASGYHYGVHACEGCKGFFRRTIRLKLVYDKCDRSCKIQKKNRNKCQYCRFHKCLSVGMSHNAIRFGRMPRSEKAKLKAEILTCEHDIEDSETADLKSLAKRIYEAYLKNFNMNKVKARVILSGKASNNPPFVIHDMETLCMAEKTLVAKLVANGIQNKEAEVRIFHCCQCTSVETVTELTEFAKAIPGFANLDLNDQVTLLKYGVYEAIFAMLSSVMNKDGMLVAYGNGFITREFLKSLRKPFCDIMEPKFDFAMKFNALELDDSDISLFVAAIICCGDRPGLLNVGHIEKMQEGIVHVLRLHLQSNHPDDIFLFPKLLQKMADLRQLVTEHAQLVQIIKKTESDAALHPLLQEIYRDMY
How it was run: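 Chemiluminescence from complemented enzyme reported PPARalpha activation in cells after 6 hr of compound treatment at 37 C. The detection reagent was incubated for 60 min at room temperature, and compounds were scored as agonists.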

[3] = qHTS assay for small molecule agonists of the antioxidant response element (ARE) signaling pathway measured by Nrf2-dependant transcriptional activity (AID 720636; active = well fitted curve in the direction sought with a large enough effect in the repeat runs; an effect the other way counts as inactive or inconclusive)
How it was run: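 ARE-luc HepG2 cells carrying an Nrf2-responsive luciferase reporter were plated in medium with 1% dialyzed FBS, left 6 hr at 37 C to attach, then exposed to compound for 16 hr. Luciferase luminescence was read after ONE-Glo addition.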

[4] = biological target: Glucocorticoid receptor (Homo sapiens) (UniProt P04150); experiment: qHTS assay for small molecule antagonists of glucocorticoid receptor signaling (AID 588533; active = well fitted inhibition curve with a large enough effect in the signal ratio, with a control signal flat, not every such curve was filed as active; the % refers to the signal ratio;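 note: cells stimulated with 2 nM dexamethasone as agonist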)
Chain of Glucocorticoid receptor (Homo sapiens) (P04150 whole entry, looked up): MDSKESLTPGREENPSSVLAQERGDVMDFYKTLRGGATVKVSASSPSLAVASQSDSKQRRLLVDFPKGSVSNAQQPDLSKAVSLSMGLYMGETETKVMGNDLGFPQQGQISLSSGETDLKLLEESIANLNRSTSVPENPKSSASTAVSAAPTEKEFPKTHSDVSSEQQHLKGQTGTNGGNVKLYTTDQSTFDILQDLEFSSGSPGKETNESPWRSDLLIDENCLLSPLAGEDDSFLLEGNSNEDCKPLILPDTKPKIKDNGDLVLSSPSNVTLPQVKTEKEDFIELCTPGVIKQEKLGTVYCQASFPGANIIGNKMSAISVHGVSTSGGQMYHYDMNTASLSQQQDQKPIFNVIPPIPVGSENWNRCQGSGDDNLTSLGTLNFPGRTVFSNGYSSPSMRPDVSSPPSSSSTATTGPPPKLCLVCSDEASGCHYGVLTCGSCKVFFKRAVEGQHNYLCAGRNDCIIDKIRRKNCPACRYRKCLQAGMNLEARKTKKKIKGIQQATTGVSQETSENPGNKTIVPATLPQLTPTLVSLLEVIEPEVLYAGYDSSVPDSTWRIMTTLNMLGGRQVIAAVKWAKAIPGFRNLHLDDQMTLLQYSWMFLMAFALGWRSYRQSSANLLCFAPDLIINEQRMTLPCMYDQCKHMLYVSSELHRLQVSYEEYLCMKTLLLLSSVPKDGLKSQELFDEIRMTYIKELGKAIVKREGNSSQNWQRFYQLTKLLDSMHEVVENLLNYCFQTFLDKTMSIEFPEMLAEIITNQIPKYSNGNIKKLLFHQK
How it was run: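 Antagonist-mode qHTS: compound titrations added to GRE-bla HeLa cells, then dexamethasone 2 nM final; 18 h, 37 C. CCF4 FRET fluorescence normalized to dexamethasone and DMSO; IC50 from Hill fit.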

[5] = qHTS assay for small molecule antagonists of peroxisome proliferator-activated receptor delta signaling (AID 588535; active = well fitted inhibition curve with a large enough effect in the signal ratio, with a control signal flat, not every such curve was filed as active; the % refers to the signal ratio;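 for max response: cells co-treated with a PPAR-delta agonist as stimulator during compound exposure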); conditions: HEK293T PPARd-UAS-bla, beta-lactamase FRET ratio, 18 h; 460 nm channel
How it was run: (§1)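 HEK293T PPAR-delta-UAS-bla cells, 4000/well, 2% charcoal/dextran FBS; 5 h 37 C; cpd titration; 18 h 37 C; CCF4 2 h RT; FI 460/530 nm; Hill fit → IC50, efficacy.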

[6] = biological target: Peroxisome proliferator-activated receptor delta (Homo sapiens) (UniProt Q03181); experiment: as above
Chain of Peroxisome proliferator-activated receptor delta (Homo sapiens) (Q03181 whole entry, looked up): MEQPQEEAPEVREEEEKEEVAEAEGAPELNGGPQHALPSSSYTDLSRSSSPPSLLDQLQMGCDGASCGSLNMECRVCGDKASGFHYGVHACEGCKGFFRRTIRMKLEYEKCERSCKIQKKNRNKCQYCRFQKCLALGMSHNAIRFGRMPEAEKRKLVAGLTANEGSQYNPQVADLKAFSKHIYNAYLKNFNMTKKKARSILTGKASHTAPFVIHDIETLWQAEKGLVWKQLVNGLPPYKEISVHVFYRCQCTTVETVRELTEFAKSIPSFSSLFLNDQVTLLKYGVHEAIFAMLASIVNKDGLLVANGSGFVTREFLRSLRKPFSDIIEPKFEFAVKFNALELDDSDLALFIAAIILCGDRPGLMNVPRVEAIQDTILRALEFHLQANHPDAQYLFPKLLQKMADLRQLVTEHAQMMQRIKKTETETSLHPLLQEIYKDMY
How it was run: as §1

[7] = biological target: Peroxisome proliferator-activated receptor gamma (Homo sapiens) (UniProt P37231); experiment: qHTS assay for small molecule agonists of peroxisome proliferator-activated receptor gamma signaling (AID 588536; active = well fitted curve in the direction sought with a large enough effect in the signal ratio, with a control signal flat, not every such curve was filed as active; the % refers to the signal ratio)
Chain of Peroxisome proliferator-activated receptor gamma (Homo sapiens) (P37231 whole entry, looked up): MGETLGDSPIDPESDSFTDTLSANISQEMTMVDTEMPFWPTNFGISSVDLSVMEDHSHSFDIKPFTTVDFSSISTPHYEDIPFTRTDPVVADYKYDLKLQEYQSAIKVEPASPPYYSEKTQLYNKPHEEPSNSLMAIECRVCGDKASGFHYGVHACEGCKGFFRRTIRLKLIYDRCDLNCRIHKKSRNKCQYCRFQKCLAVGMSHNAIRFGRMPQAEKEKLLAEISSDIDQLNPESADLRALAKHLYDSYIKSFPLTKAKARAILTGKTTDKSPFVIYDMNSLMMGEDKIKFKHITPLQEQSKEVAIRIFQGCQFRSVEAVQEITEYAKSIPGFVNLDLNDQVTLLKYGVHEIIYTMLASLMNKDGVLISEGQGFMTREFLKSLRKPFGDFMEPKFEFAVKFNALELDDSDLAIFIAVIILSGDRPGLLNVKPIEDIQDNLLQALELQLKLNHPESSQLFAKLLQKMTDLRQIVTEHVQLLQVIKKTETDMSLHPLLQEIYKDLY
How it was run: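 Ratiometric blue/green fluorescence (405 nm excitation; 460 and 530 nm emission) from CCF4-loaded HEK293 reporter cells serves as signal. Exposure to test compounds lasts 16 h at 37 C in medium containing 1% charcoal/dextran-treated serum.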

[8] = biological target: Peroxisome proliferator-activated receptor gamma (Homo sapiens) (UniProt P37231); experiment: qHTS assay for small molecule antagonists of peroxisome proliferator-activated receptor gamma signaling (AID 588537; active = well fitted inhibition curve with a large enough effect in the signal ratio, with a control signal flat, not every such curve was filed as active; the % refers to the signal ratio;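 note: reporter cells co-stimulated with 50 nM rosiglitazone agonist during compound treatment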)
How it was run: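 Antagonist mode, beta-lactamase reporter in HEK293; charcoal/dextran FBS 1%; 3000 cells/well, 37 C 6-6.5 h; cpd titration + rosiglitazone 50 nM final, 16 h 37 C; CCF4, 2 h RT; 460/530 nm; Hill fit → IC50, efficacy.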

[9] = biological target: Vitamin D3 receptor (Homo sapiens) (UniProt P11473); experiment: qHTS assay for small molecule antagonists of vitamin D receptor signaling (AID 588541; calls by dose curve;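 note: receptor activated by calcitriol during compound treatment; series mostly up to about 77 µM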)
How it was run: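 Antagonist-mode beta-lactamase reporter assay: HEK293T VDR-UAS-bla cells were exposed to titrated compound alongside 1-alpha,25-dihydroxyvitamin D3 at 3 nM final for 16 h. Values were normalized to the 50 nM agonist control and DMSO basal, with IC50 and efficacy from Hill equation fits.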

[10] = qHTS assay for small molecule agonists of retinoid X receptor alpha signaling (AID 588544; calls by dose curve); conditions: HEK293T RXRa-UAS-bla, beta-lactamase reporter, 18 h; 530 nm emission
[11] = biological target: Retinoic acid receptor RXR-alpha (Homo sapiens) (UniProt P19793); experiment: as above
Chain of Retinoic acid receptor RXR-alpha (Homo sapiens) (P19793 whole entry, looked up): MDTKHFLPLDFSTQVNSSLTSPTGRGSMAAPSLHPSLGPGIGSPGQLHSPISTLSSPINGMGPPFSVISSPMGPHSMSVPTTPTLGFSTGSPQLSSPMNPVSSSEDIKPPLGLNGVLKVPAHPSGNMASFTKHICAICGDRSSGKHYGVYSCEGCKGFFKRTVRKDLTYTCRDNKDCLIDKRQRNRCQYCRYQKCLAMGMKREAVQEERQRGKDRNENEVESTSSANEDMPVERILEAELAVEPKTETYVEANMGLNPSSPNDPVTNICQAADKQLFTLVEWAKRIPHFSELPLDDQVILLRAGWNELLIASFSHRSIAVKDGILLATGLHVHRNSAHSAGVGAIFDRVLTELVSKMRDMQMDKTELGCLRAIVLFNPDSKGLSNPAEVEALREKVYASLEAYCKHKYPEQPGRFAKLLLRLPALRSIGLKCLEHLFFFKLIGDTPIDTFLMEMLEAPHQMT

[12] = qHTS assay for small molecule antagonists of retinoid X receptor alpha signaling (AID 588546; active = well fitted inhibition curve with a large enough effect in the signal ratio, with a control signal flat, not every such curve was filed as active; the % refers to the signal ratio; note: potency is the fitted concentration of half-maximal effect;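 for max response: cells stimulated with 9-cis-retinoic acid as agonist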); conditions: HEK293T RXRa-UAS-bla, beta-lactamase ratio, antagonist mode; measured here: W530 green channel, cytotoxicity proxy
How it was run: (§2)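 Beta-lactamase reporter inhibition, read as CCF4 fluorescence ratio (ex 405, em 460/530 nm) after 2 h at RT. HEK293T UAS-bla cells, 2500/well, were stimulated with 9-cis-RA at 500 or 100 nM final alongside test compound for 18 h at 37 C.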

[13] = biological target: Retinoic acid receptor RXR-alpha (Homo sapiens) (UniProt P19793); experiment: as above; conditions: HEK293T RXRa-UAS-bla, beta-lactamase ratio, antagonist mode
How it was run: as §2

[14] = biological target: Thyroid hormone receptor beta (Homo sapiens) (UniProt P10828); experiment: qHTS assay for small molecule antagonists of thyroid hormone receptor beta signaling (AID 588547; active = well fitted inhibition curve with a large enough effect in the signal ratio, with a control signal flat, not every such curve was filed as active; the % refers to the signal ratio;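 note: cells stimulated with 0.4 nM T3 agonist during compound exposure; series mostly up to about 77 µM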); conditions: TR-UAS-bla HEK293, beta-lactamase ratio, antagonist mode, 18 h
Chain of Thyroid hormone receptor beta (Homo sapiens) (P10828 whole entry, looked up): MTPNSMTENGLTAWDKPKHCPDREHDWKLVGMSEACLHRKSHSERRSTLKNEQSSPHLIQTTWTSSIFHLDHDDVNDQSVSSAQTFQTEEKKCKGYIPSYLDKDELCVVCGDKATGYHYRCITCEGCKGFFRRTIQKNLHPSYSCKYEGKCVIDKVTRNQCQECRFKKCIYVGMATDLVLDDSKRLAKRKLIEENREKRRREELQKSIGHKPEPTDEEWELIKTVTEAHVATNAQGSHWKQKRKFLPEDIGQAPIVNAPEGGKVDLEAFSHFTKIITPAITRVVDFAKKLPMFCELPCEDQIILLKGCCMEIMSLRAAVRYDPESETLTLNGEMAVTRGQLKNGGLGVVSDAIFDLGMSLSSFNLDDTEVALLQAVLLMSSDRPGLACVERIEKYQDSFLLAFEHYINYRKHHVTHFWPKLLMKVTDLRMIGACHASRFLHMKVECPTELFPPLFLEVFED
How it was run: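 Inhibition of T3-driven (0.4nM final) beta-lactamase reporter activity was measured over 0.59 nM to 92 uM compound after 18 h at 37 C. The cells were GripTite HEK293 TR-UAS-bla in charcoal/dextran-stripped serum, with CCF4 ratio read-out and IC50 from Hill fits.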

[15] = qHTS assay for small molecule agonists of the antioxidant response element (ARE) signaling pathway (AID 651741; active = well fitted activation curve with a large enough effect in the signal ratio; the % refers to the signal ratio; note: potency is the fitted concentration of half-maximal effect)
How it was run: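 Quantitative HTS in HepG2 cells stably expressing an ARE-beta-lactamase reporter; 16 h compound exposure at 37 C, followed by 2 h room-temperature incubation with LiveBLAzer B/G FRET substrate and fluorescence measurement.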

[16] = qHTS assay for small molecule activators of the p53 signaling pathway (AID 651743; active = well fitted activation curve with a large enough effect in the signal ratio, not every such curve was filed as active; the % refers to the signal ratio; note: potency is the fitted concentration of half-maximal effect; for activation: series mostly up to about 92 µM); conditions: HCT-116 p53RE-bla, beta-lactamase FRET ratio, 16 h; activation: stronger effect = higher value
How it was run: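 Read-out is fluorescence intensity from the LiveBLAzer B/G FRET substrate, added for 2 hours at room temperature after HCT-116 p53RE-bla cells had been incubated with compounds for 16 hours at 37 C.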

[17] = qHTS assay for environmental chemicals that activate the Aryl hydrocarbon Receptor (AhR) signaling pathway (AID 651777); conditions: 1A2-DRE human hepatoma cells, luciferase, 24 h; activation: stronger effect = higher value; note: nearly all actives have a fitted effect of over 15% in size
How it was run: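 Human hepatoma 1A2-DRE cells, stably carrying a dioxin response element and CYP1A2 promoter driving luciferase, were exposed to compounds for 24 hr at 37 C and 5% CO2. Luciferase signal was then read after 30 min One-Glo at room temperature.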

[18] = qHTS assay for small molecule agonists of the antioxidant response element (ARE) signaling pathway measured by Nrf2-dependant transcriptional activity - cell viability counter screen (AID 720653; active = well fitted curve in the direction sought with a large enough effect in the repeat runs; an effect the other way counts as inactive or inconclusive); conditions: ARE-bla HepG2 viability, CellTiter-Glo ATP luminescence, 16 h; max response: stronger effect = lower value
How it was run: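 Cytotoxicity counter screen: intracellular ATP quantified by CellTiter-Glo luminescence in the same ARE-bla HepG2 plates, after 16 h compound exposure and a 2 h beta-lactamase substrate step.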

[19] = qHTS assay for cell viability of HEK293 cells (AID 743288); conditions: ATP luminescence (CellTiter-Glo), 18 h; max response: stronger effect = lower value; note: nearly all actives have a fitted effect of over 50% in size
How it was run: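 Total intracellular ATP, measured with a luciferase-coupled reagent, indicates the number of viable HEK293 cells. Exposure to test chemicals lasts 18 h at 37 C in 1,536-well format at 2,000 cells/well.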

[20] = qHTS assay for cell viability of the p53RE-bla HCT-116 cell line (AID 743292); note: nearly all actives have a fitted effect of over 55% in size
How it was run: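 CellSensor p53RE-bla HCT-116 cells, 4,000/well, preincubated 5 h at 37 C, then exposed to compounds in DMSO for 16 h at 37 C. Viability read as CellTiter-Glo luminescence (intracellular ATP) after 30 min at room temperature.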

[21] = biological target: Nuclear receptor subfamily 1 group I member 2 (Rattus norvegicus) (UniProt Q9R1A7); experiment: qHTS assay for small molecule activators of the rat pregnane X receptor (rPXR) signaling pathway (AID 651751; call rule not given here); conditions: rPXR reporter cells, luciferase (One-Glo), 24 h
Chain of Nuclear receptor subfamily 1 group I member 2 (Rattus norvegicus) (Q9R1A7 whole entry, looked up): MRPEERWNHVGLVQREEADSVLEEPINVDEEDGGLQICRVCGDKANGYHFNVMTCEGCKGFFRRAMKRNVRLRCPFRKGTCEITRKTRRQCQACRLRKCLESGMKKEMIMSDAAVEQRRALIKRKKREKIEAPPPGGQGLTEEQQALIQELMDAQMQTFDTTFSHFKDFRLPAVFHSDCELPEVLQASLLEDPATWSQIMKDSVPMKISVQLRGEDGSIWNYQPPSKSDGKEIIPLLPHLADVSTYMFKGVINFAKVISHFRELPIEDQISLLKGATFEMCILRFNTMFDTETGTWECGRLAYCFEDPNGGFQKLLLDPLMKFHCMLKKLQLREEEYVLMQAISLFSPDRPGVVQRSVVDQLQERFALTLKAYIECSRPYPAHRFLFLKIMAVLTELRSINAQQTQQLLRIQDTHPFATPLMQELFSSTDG

[22] = qHTS assay for small molecule activators of the human pregnane X receptor (PXR) signaling pathway (AID 720659; call rule not given here)
[23] = qHTS assay for small molecule activators of the nuclear factor-kappa B (NF-kB) signaling pathway (AID 651749; active = well fitted activation curve with a large enough effect in the signal ratio; the % refers to the signal ratio; note: series mostly up to about 77 µM); conditions: NF-kB-bla ME-180 cells, beta-lactamase FRET ratio, 16 h; activation: stronger effect = higher value
How it was run: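 Readout: beta-lactamase reporter driven by an NF-kB response element, detected fluorescently as loss of FRET. Cells were the ME-180 line, treated 16 hr at 37C with pin-transferred compound.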

[24] = biological target: Glucocorticoid receptor (Homo sapiens) (UniProt P04150); experiment: qHTS assay for small molecule agonists of glucocorticoid receptor signaling (AID 588532; active = well fitted curve in the direction sought with a large enough effect in the signal ratio, with a control signal flat; the % refers to the signal ratio); conditions: HeLa MMTV-bla, beta-lactamase ratio, agonist, 18 h; stronger effect = higher value; percent of dexamethasone control, DMSO zero
How it was run: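 Quantitative HTS using CellSensor MMTV-bla HeLa cells in charcoal/dextran-treated serum; compounds tested up to 92 uM. After 18 h at 37 C, CCF4 dye reported reporter induction.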

[25] = biological target: Thyroid hormone receptor beta (Homo sapiens) (UniProt P10828); experiment: qHTS assay for small molecule agonists of thyroid hormone receptor beta signaling (AID 588545; calls by dose curve)
How it was run: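 Compounds were tested as agonists in TR-UAS-bla-GripTite HEK 293 cells. After 18 hrs at 37 C, CCF4 substrate was added and fluorescence read after 2 hrs at room temperature.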

N#CSCSc1nc2ccccc2s1
outcome [1]: inactive
max response [2]: -9.14% (inactive)
Potency [3]: inactive

O=C(Cl)c1cccc(C(=O)Cl)c1
Potency [4]: inactive
max response [5]: -11.7%
Potency [6]: inactive
outcome [7]: inactive
Potency [8]: inactive
Potency [9]: inactive
outcome [1]: inactive
max response [10]: -7.46%
Potency [11]: inactive
max response [12]: -3.89%
max response [13]: -13.1% (inactive)
activity change % (negative = inhibition) [14]: -4.29% (inactive)
Potency [15]: inactive
activation [16]: -3.51% (inactive)
activation [17]: -0.235% (inactive)
max response [2]: -0.213% (inactive)
Potency [3]: inactive
max response [18]: 5.28% (inactive)
max response [19]: -6.55% (inactive)
Potency [20]: inactive
max response [21]: -0.886% (inactive)
outcome [22]: inactive

C=C(C)C(=O)OCCC[Si](Cl)(Cl)Cl
Potency [4]: inactive
max response [5]: 8.96%
Potency [6]: inactive
outcome [7]: inactive
Potency [8]: inactive
Potency [9]: inactive
max response [10]: -12.2%
Potency [11]: inactive
max response [12]: -12.6%
max response [13]: 9.64% (inactive)
activation [16]: -1.03% (inactive)
activation [23]: -0.259% (inactive)
activation [17]: -0.113% (inactive)
max response [2]: 0.0328% (inactive)
Potency [3]: inactive
max response [18]: -17.2% (inactive)
max response [19]: -10.2% (inactive)
Potency [20]: inactive
max response [21]: 1.99% (inactive)
outcome [22]: inactive

C[C@]12CC[C@@H]3c4ccc(O)cc4CC[C@H]3[C@@H]1CC[C@H]2O
activation [24]: -4.59% (inactive)
outcome [7]: inactive
Potency [9]: inactive
outcome [1]: inactive
Potency [25]: inactive
activity change % (negative = inhibition) [14]: -9.59% (inactive)
Potency [15]: inactive
activation [16]: 23.4% (inactive)
activation [17]: 0.328% (inactive)
max response [2]: -0.0791% (inactive)
Potency [3]: inactive
max response [19]: -24% (inactive)
Potency [20]: inactive

O=[N+]([O-])c1ccc(O)cc1C(F)(F)F
activation [24]: -7.74% (inactive)
max response [5]: -4.35%
Potency [6]: inactive
Potency [8]: inactive
Potency [9]: inactive
outcome [1]: inactive
Potency [25]: inactive
max response [12]: 6.72%
Potency [13]: 7.94 µM (active)
Potency [15]: 34.4 µM (active)
Potency [16]: 31.6 µM (active)
activation [17]: 14.2% (inactive)
max response [2]: -8.59% (inactive)
Potency [3]: inactive
Potency [20]: inactive
outcome [22]: inactive
